Compound activity from PubChem.
Beta cell apopt: blocks beta cell apoptosis | AID 435005 | INS-1E cytokine-induced death, ATP luminescence, 48 h; percent of positive-control rescue, neutral wells zero | hit rate 0.8% among 300,000 | protection from apoptosis, % (no concentration beside the values);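 active = Every replicate reaches about 75%, or at least half do and their mean reaches it too, limit read from the data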;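 note: 0% = cytokine-treated negative control wells and 100% = positive control rescue; higher means more ATP so stronger rescue from cytokine killing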
CSC inhib: blocks cancer stem cells; cancer stem cell-like cells viability, luminescence; inhibition, % at 7.5 µM; hit rate 1.1% among 300,000; AID 2717; in the data active = inhibition above about 75%; tested in HMLE shEcad cells
Gli-Sufu block: antagonists of Gli-Sufu signaling. Sufu-KO-LIGHT fibroblasts, Gli luciferase reporter luminescence. inhibition, % at 5 µM. hit rate 0.74% among 340,000. AID 588413;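 active = inhibition above about 55%, limit read from the data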;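 note: 0% = DMSO-treated cells and 100% = wells with medium but no cells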
MPTP inh: permeability transition pore inhibition. isolated mouse mitochondria, Ca2+ swelling absorbance, 30 min. inhibition, % at 10 µM. hit rate 1.4% among 360,000;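 active = inhibition of 50% or more, scaled per plate between neutral and stimulator controls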;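 note: 0% = DMSO wells given calcium and 100% = 1 mM EGTA wells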
NR3A LBD binder: modulators (binders) of human NR3A ligand-binding domain; hit rate 2.5% among 340,000; Tm shift relative to glycine control, % at 25 µM; NR3A LBD differential scanning fluorimetry, Tm shift; 0% = protein alone, 100% = glycine-bound protein;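 active = melting temperature shift of at least 10% of the positive control shift, at one fixed dose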
Mdm2 MdmX PPI: disrupts the human Mdm2-MdmX interaction | O15151+Q00987 | SaOS-2 split-luciferase Mdm2/MdmX complementation, luminescence | AID 485346 | hit rate 3% among 330,000 | inhibition, % at 8 µM;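 active = inhibition of at least 50% at 8 µM in the primary screen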
Mdm2 MdmX conf: confirmation of human Mdm2/MdmX interaction inhibitors; hit rate 55% among 10,000; Mdm2-MdmX binding, luminescent assay; AID 489028; inhibition, % at 8 µM; shares compounds with Mdm2 MdmX PPI; in the data active = inhibition above about 40%
Full FLuc ctr: counter-screen for Mdm2/MdmX inhibitors: full-length luciferase; shares compounds with Mdm2 MdmX PPI; SaOS-2 full-length luciferase counterscreen, luminescence; inhibition, % at 8 µM; hit rate 77% among 6,200;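 active = mean inhibition at 8 µM reaching about 37%, which flags the compound as non-specific, limit read from the data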;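 note: p53-null SaOS-2 cells with luciferase driven by a doxycycline-inducible promoter; compound on cells about two nights before reading with doxycycline added after day one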
* = called active by the depositor; · = no result given. The list is not random: actives were taken first. Their share in the collection is about 6.6%.

SMILES	Beta cell apopt	CSC inhib	Gli-Sufu block	MPTP inh	NR3A LBD binder	Mdm2 MdmX PPI	Mdm2 MdmX conf	Full FLuc ctr
O=C(Nc1ccc2oc(-c3ccncc3)nc2c1)c1ccc([N+](=O)[O-])o1	47	·	3	2	-7	56*	44*	45*
CCN1C(=O)c2cccc3c(S(=O)(=O)Nc4ccncc4)ccc1c23	·	-2	7	0	-2	19	·	·
CCOc1ccc(-c2noc(CCCC(=O)NCC3CCCO3)n2)cc1OC (centres undefined)	1	8	1	-1	-3	-11	·	·
COc1ccc(C(CNC(=O)C(=O)Nc2ccc3c(c2)OCO3)N2CCN(C)CC2)cc1 (centres undefined)	·	8	24	-3	2	8	·	·
COc1ccc(OCc2n(CC(=O)OC3CC(C)CCC3C(C)C)c3ccccc3[n+]2C)cc1 (centres undefined)	100*	58	24	34	-5	94*	97*	59*
O=C(Sc1cccc2cccnc12)c1ccc(F)cc1	·	·	·	·	·	93*	95*	15
CC(=O)N(c1ccccc1Cl)S(=O)(=O)c1ccc(Cl)cc1	2	-8	-2	-2	-3	-7	·	·
O=c1c2ccccc2c(C=Nc2cccc(O)c2)c(O)n1-c1ccc2c(c1)OCO2	26	52	-27	-2	5	82*	36	·
Cc1nn(-c2ccccc2)c(N2CCCC2)c1/C=N/NC(=O)c1cc(-c2cccnc2)nc2ccccc12	1	15	13	2	0	56*	22	·
CCN1C(=O)c2cccc3c(S(=O)(=O)Nc4ncccc4C)ccc1c23	5	-5	9	0	-1	51*	18	·
CC(C)C[C@H]1CN([C@@H](Cc2ccccc2)CN2CCC[C@@H]2CN2C(=O)C(=O)NC[C@@H]2Cc2ccccc2)C(=O)C(=O)N1CC1CCCCC1	·	·	·	-4	·	·	·	·
CCOc1ccc(NC(=O)C2CC(=O)N(CCc3ccc(OC)c(OC)c3)C2)cc1OCC (centres undefined)	-1	·	·	0	-3	5	·	·
CN1CCN(C(c2ccc(C(F)(F)F)cc2)c2cc(Cl)c3cccnc3c2O)CC1 (centres undefined)	100*	110*	·	·	·	86*	81*	25
O=C(Cc1ccc(S(=O)(=O)N2CCOCC2)s1)Nc1ccccc1Br	0	13	1	2	-1	66*	0	·
O=C(NCC(=O)N1CCCCC1)c1ccc2ccccc2c1	-3	2	-37	0	1	3	·	·
CC1CCc2sc(C(=O)NNS(=O)(=O)c3ccc(F)c(F)c3F)cc2C1 (centres undefined)	-13	11	-13	1	-10	-14	·	·
COc1cc(C(C[N+](=O)[O-])c2c(-c3ccccc3)cc3ccccn23)cc(OC)c1OC (centres undefined)	-8	10	11	0	3	55*	15	·
Fc1cccc(/C=N/Nc2nncc3ccccc23)c1	-1	20	-98	3	1	-241	·	·
COc1ccc(-c2[nH]ncc2N=Nc2ccccc2)cc1	-14	94*	2	3	-8	66*	58*	85*
Cn1nc(C(F)(F)F)c(C#N)c1N1CCN(c2ccc(F)cc2)CC1	-5	-16	4	-3	2	56*	20	·
COc1cc(OC)cc(-c2nnc(SCC(=O)N(C(C)C)C(C)C)o2)c1	-2	23	20	0	-1	8	·	·
Cc1cc([N+](=O)[O-])nn1CCCC(=O)Nc1cc(Oc2ccccc2)cc([N+](=O)[O-])c1	12	2	9	22	1	5	·	·
CCc1ccc2nc(N(CCN(C)C)C(=O)/C=C/c3cccs3)sc2c1	8	66	20	1	-16	51*	21	·
CCc1cc(C(=O)N2CCc3c([nH]c4ccccc34)C2c2ccc(OC)cc2F)no1 (centres undefined)	12	-25	-2	0	-4	83*	85*	34
COc1ccc2nc(N/C(N)=N/C(=S)Nc3ccc(C)c(C)c3)nc(C)c2c1	3	31	·	·	·	56*	53*	56*
SMILES	Beta cell apopt	CSC inhib	Gli-Sufu block	MPTP inh	NR3A LBD binder	Mdm2 MdmX PPI	Mdm2 MdmX conf	Full FLuc ctr
O=C(N/N=C/c1ccc(-c2ccc(S(=O)(=O)Nc3ncccn3)cc2)o1)c1cc2ccccc2cc1O	0	-5	-3	3	3	54*	36	·
COc1ccc(C(=O)COC(=O)c2nn(C)cc2Cl)cc1	0	-15	-29	0	1	27	·	·
CC(C)C[C@H]1CN([C@@H](CC(C)C)CN2CCCC2CN2C(=S)NC[C@@H]2Cc2ccccc2)C(=S)N1CC1CCCCC1 (some centres undefined)	·	·	·	1	·	·	·	·
COc1ccccc1N1CCN(CCCNC(=O)Nc2ccccc2C)CC1	-1	-1	1	3	1	-23	·	·
Cc1ccccc1NC(=O)c1ccc2nc(N3CCOCC3)sc2c1	2	-6	-24	-2	-1	6	·	·
C#CCOCCOCCOCCNc1nc(N2CCN(C(=O)CCCCCCCCCCNC(=O)Cn3cc(C[C@@H](C)O)nn3)CC2)nc(N2CCN(C(=O)CCCCCCCCCCNC(=O)[C@@H]([C@H](C)O)n3cc(C)nn3)CC2)n1	52	158*	22	-1	-4	54*	18	·
CCCCOc1ccc(/C(O)=C2/C(=O)C(=O)N(Cc3cccnc3)C2c2ccncc2)c(C)c1 (centres undefined)	-1	-5	0	-7	1	-13	·	·
O=C(CSc1nc2c(sc3ccccc32)c(=O)n1CCCN1CCOCC1)NC1CCCC1	0	-14	11	0	-2	-5	·	·
Cc1nn(CC(=O)NCCCN2CCC(N3CCCCC3)CC2)c(=O)c2cc(-c3ccccc3)nn12	7	-6	5	-1	-3	95*	53*	56*
O=C(N/N=C/c1c[nH]c2ccccc12)c1cc(-c2ccc3ccccc3c2)n[nH]1	19	68	-24	1	41*	54*	52*	87*
COc1ccc(-c2oc3c4c2C(=O)OCCOC4CCC3)cc1 (centres undefined)	·	·	·	1	·	·	·	·
COC(C/C=C/[C@@H](O)[C@H](C)OCc1ccccc1)OC	-2	-4	16	-2	1	-21	·	·
O=C1C2C3C=CC(CC3)C2S(=O)(=O)C2C3C=CC(CC3)C12 (centres undefined)	·	·	·	0	·	·	·	·
CC1CCN(c2cc(C#N)c(C#N)cc2[N+](=O)[O-])CC1	0	59	14	2	2	8	·	·
O=C(Cn1cnc2c(OCc3ccccc3)ncnc21)N[C@H](CO)Cc1cc2ccccc2[nH]1	4	·	-13	1	0	51*	8	·
